The record followed here is PubChem BioAssay AID651642 (Sanford-Burnham Center for Chemical Genomics, 2012).

Active and inactive are the calls of the source.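 How the source made its calls: active means average half-effect concentration of 10 µM or less in every one of the four cell panels; inactive means the rest.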

The assay concerns H9c2. The assay can be described thus: cardiomyocyte survival under oxidative or metabolic stress – cell-based, panel, H9c2 and HL-1, H2O2, 2-deoxyglucose, ATP luminescence, SAR follow-up (AID 651642). To be noted: H9c2/HL-1 cardiomyocyte H2O2 oxidative damage, mean of runs, with H2O2.
Consider `COc1ccc2c(c1OC)C(=O)N1c3ccccc3C(=O)N(Cc3ccccc3F)C21` (centres undefined), for which the call was inactive.

Take `COc1cc(-c2cc(C(=O)Nc3cccc(C(C)=O)c3)c3cc(F)ccc3n2)cc(OC)c1OC`: the outcome was active.

As for `CCOC(=O)c1cccc(NC(=O)c2cc(-c3cc(OC)c(OC)c(OC)c3)nc3ccccc23)c1`, the result was inactive.

As for `CCOC(=O)c1cccc(NC(=O)CNC(=O)c2cc(-c3cc(OC)c(OC)c(OC)c3)nc3ccc(OC)cc23)c1`, the outcome was active.

Turning to `COc1ccc2c(c1OC)C(=O)N1c3ccccc3C(=O)N(Cc3ccccn3)C21` (centres undefined), the compound was classed as inactive.

`COc1cc(-c2cc(C(=O)Nc3cccc(C(C)=O)c3)c3cc(Br)ccc3n2)cc(OC)c1OC`: the call was inactive.

Regarding `CCOC(=O)c1ccccc1NC(=O)c1cc(-c2cc(OC)c(OC)c(OC)c2)nc2ccccc12`, the compound was classed as inactive.

As for `COc1ccc2nc(-c3cc(OC)c(OC)c(OC)c3)cc(C(=O)NCC(=O)Nc3ccc(C(C)=O)cc3)c2c1`, the compound was called active.

As to `CCOC(=O)c1cccc(NC(=O)c2cc(-c3cc(OC)c(OC)c(OC)c3)nc3ccc(Br)cc23)c1`, the compound was called inactive.

As for `COc1cc(-c2cc(C(=O)Nc3cccc(C#N)c3)c3ccccc3n2)cc(OC)c1OC`, the compound was classed as inactive.

Take `CCOC(=O)c1cccc(NC(=O)c2cc(-c3cc(OC)c(OC)c(OC)c3)nc3ccc(Cl)cc23)c1`: the compound was called inactive.

Take `COc1cc(-c2cc(C(=O)Nc3cccc(C(=O)NCc4ccccc4)c3)c3ccccc3n2)cc(OC)c1OC`: the compound was classed as active.

Turning to `COc1cc(-c2cc(C(=O)NCC(=O)Nc3cccc(C(C)=O)c3)c3cc(Br)ccc3n2)cc(OC)c1OC`, the compound was classed as active.

Take `COc1cc(-c2cc(C(=O)NCC(=O)Nc3ccc(C(C)=O)cc3)c3ccccc3n2)cc(OC)c1OC`: the compound was classed as inactive.
